Source: PubChem BioAssay (Tox21)
Records with an inconclusive call do not appear. The source made the active and inactive calls. Unless noted, the call rests on the fitted dose curve; in most records, active means well fitted curve in the direction sought with a large enough effect in the repeat runs; inconclusive means weak or mixed curves; inactive means no such curve, though single readings can be large; an effect the other way counts as inactive or inconclusive.

Experiments:
[1] = qHTS assay to identify small molecule antagonists of the peroxisome proliferator-activated receptor delta (PPARd) signaling pathway - cell viability counter screen (AID 743213); further: nearly all actives have a fitted effect of over 50% in size
Method in brief: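 Agonist-stimulated (L165041, 300 nM final) HEK293H PPARd UAS-bla cells are exposed to compounds for 17 h at 37 C, and ATP-based luminescence (CellTiter-Glo) from the same wells reports cytotoxicity.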

[2] = qHTS assay to identify small molecule agonists of the farnesoid-X-receptor (FXR) signaling pathway - cell viability counter screen (AID 743218); further: nearly all actives have a fitted effect of over 45% in size
Method in brief: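 HEK 293T FXR-bla cells; 5 h pre-incubation, 16 h compound exposure at 37 C; LiveBLAzer substrate 2 h RT, then CellTiter-Glo 30 min RT, luminescence.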

[3] = qHTS assay to identify small molecule antagonists of the farnesoid-X-receptor (FXR) signaling pathway - cell viability counter screen (AID 743221; active means well fitted cell-killing curve with a large enough effect in the repeat runs, not every such curve was filed as active; further: nearly all actives have a fitted effect of over 50% in size)
Method in brief: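 Cytotoxicity is taken from ATP luminescence (CellTiter-Glo, 30 min, room temperature) in FXR-bla HEK 293T cells previously incubated 16 h at 37 C with compound and chenodeoxycholic acid at 50 uM final.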

[4] = target: Vitamin D3 receptor (Homo sapiens) (UniProt P11473); experiment: qHTS assay to identify small molecule agonists of the vitamin D receptor (VDR) signaling pathway (AID 743222; calls by dose curve)
Method in brief: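 VDR-bla cells, 2,000/well; 4 h preincubation 37C; cpd (DMSO) 16 h; LiveBLAzer B/G substrate 2 h RT; fluorescence intensity read.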

[5] = target: Vitamin D3 receptor (Homo sapiens) (UniProt P11473); experiment: qHTS assay to identify small molecule antagonists of the vitamin D receptor (VDR) signaling pathway (AID 743223; active means well fitted inhibition curve with a large enough effect in the signal ratio in the repeat runs, not every such curve was filed as active; the % refers to the signal ratio)
Method in brief: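 Quantitative HTS in VDR-bla reporter cells stimulated with 1alpha,25-dihydroxyvitamin D3, 3 nM final. Compound exposure 16 h, 37C, 5% CO2. Read-out: beta-lactamase FRET substrate fluorescence, 2 h RT.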

[6] = target: Peroxisome proliferator-activated receptor delta (Homo sapiens) (UniProt Q03181); experiment: qHTS assay to identify small molecule agonists of the peroxisome proliferator-activated receptor delta (PPARd) signaling pathway (AID 743212; calls by dose curve)
Method in brief: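 GeneBLAzer UAS-bla HEK293H cells carrying a PPARδ construct were exposed to compounds at 37 °C. Beta-lactamase activity was read by FRET fluorescence after 2 h at room temperature with LiveBLAzer B/G substrate.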

[7] = target: Peroxisome proliferator-activated receptor delta (Homo sapiens) (UniProt Q03181); experiment: qHTS assay to identify small molecule antagonists of the peroxisome proliferator-activated receptor delta (PPARd) signaling pathway (AID 743215; active means well fitted inhibition curve with a large enough effect in the signal ratio in the repeat runs, not every such curve was filed as active; the % refers to the signal ratio; further: series mostly up to about 62 µM)
Method in brief: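 Read-out is beta-lactamase FRET fluorescence, measured 2 h after substrate addition at room temperature. Beforehand, UAS-bla HEK293H cells carrying the PPARd reporter were exposed to compounds with L165041 at 300 nM final for 17 h at 37 C.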

[8] = target: Bile acid receptor (Homo sapiens) (UniProt Q96RI1); experiment: qHTS assay to identify small molecule antagonists of the farnesoid-X-receptor (FXR) signaling pathway (AID 743217; active means well fitted inhibition curve with a large enough effect in the signal ratio in the repeat runs, not every such curve was filed as active; the % refers to the signal ratio)
Method in brief: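 HEK 293T FXR-UAS-bla, 5000 cells/well; compound + CDCA 50 uM final; 16 h, 37 °C; B/G FRET substrate 2 h RT; fluorescence.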

[9] = target: Bile acid receptor (Homo sapiens) (UniProt Q96RI1); experiment: qHTS assay to identify small molecule agonists of the farnesoid-X-receptor (FXR) signaling pathway (AID 743220; active means well fitted activation curve with a large enough effect in the signal ratio in the repeat runs, not every such curve was filed as active; the % refers to the signal ratio)
Method in brief: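 Beta-lactamase reporter under UAS control in GeneBLAzer FXR HEK 293T cells (5000/well) measured with LiveBLAzer FRET substrate after 2 h at room temperature. Compound exposure lasted 16 h at 37C.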

Measured: Potency

Bile acid receptor (Homo sapiens), sequence (Q96RI1 whole entry, looked up): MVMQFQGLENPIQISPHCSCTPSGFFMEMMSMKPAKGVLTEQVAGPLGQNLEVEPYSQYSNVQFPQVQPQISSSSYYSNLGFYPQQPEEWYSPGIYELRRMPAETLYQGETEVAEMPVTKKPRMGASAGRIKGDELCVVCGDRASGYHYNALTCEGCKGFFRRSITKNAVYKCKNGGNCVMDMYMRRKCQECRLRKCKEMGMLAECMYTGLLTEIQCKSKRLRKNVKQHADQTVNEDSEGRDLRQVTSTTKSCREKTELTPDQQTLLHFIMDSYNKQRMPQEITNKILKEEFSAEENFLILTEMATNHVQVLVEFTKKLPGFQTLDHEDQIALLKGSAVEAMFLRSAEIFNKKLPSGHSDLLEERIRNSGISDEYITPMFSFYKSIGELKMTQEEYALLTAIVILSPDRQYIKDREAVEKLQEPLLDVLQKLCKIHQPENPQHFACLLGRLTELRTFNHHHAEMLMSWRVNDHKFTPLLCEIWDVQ
Vitamin D3 receptor (Homo sapiens), sequence (P11473 whole entry, looked up): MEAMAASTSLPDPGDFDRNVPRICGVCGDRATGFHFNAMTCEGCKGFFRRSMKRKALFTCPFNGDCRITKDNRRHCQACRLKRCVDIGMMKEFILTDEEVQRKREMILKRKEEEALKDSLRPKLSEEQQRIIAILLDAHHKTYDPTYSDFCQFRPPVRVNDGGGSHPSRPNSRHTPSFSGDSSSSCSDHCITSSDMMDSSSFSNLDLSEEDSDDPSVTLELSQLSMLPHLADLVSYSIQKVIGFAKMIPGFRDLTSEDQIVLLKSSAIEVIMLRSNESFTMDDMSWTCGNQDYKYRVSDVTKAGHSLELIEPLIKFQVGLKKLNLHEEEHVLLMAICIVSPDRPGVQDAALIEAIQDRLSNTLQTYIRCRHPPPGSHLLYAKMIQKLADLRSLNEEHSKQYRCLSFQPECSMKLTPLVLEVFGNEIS
Peroxisome proliferator-activated receptor delta (Homo sapiens), sequence (Q03181 whole entry, looked up): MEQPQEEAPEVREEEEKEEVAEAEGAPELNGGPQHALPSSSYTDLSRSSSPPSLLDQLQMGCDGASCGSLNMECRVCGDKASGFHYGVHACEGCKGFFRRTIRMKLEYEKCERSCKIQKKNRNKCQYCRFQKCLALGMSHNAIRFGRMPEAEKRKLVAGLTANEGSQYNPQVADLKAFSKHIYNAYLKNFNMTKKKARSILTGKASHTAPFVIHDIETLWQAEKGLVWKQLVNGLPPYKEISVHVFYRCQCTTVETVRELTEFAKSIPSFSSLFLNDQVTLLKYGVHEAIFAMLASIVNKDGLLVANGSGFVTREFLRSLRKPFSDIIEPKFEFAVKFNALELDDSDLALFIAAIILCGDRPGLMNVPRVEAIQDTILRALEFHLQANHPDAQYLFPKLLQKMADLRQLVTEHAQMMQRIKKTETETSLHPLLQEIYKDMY

CNC(=O)O/N=C(/CSC)C(C)(C)C
inactive: [1] | [2] | [3] | [4] | [5]

CS(=O)(=O)Cl
inactive: [6] | [7] | [2] | [3] | [5]

ClCCCCCCCl
inactive: [1] | [2] | [3] | [4] | [5]

CCC(CC)(CNC(=O)CCCO)c1cccc(OC)c1
inactive: [6] | [1] | [2] | [3] | [4] | [5]

O=C(Cl)OCc1ccccc1
inactive: [1] | [2] | [3]

COC(=O)c1ccc(CBr)cc1
inactive: [6] | [1] | [7] | [2] | [3] | [4] | [5]

Oc1ccc2c3c1O[C@H]1[C@@H](O)C=C[C@H]4[C@@H](C2)NCC[C@@]341
inactive: [1] | [8] | [2] | [9] | [3] | [4] | [5]

O=P(O)(O)CN(CP(=O)(O)O)CP(=O)(O)O
inactive: [6] | [1] | [7] | [2] | [3] | [4] | [5]

CCOC(=O)C(SP(=S)(OC)OC)c1ccccc1 (configuration not stated)
inactive: [1] | [8] | [9] | [3] | [4] | [5]

C=C(C)[C@H]1CN[C@H](C(=O)O)[C@H]1CC(=O)O
inactive: [6] | [1] | [7] | [2] | [3] | [5]

CC(C)[C@]12CC(=O)[C@H](C)[C@H]1C2
inactive: [6] | [7] | [8] | [2] | [9] | [3] | [4] | [5]

N#CN
inactive: [6] | [1] | [2] | [3] | [4] | [5]

CCC1(c2cccc(O)c2)CCCCN(C)C1 (configuration not stated)
inactive: [6] | [1] | [7] | [2] | [3] | [5]

CC[C@H](N)c1ccccc1
inactive: [1] | [2] | [3] | [4] | [5]

C[N+]1(C)CCCCC1
inactive: [6] | [1] | [7] | [2] | [3] | [5]

CCN[C@H](C)Cc1cccc(C(F)(F)F)c1
inactive: [6] | [1] | [7] | [8] | [2] | [3]

CNC(=O)Oc1cc(C)c(N(C)C)c(C)c1
inactive: [6] | [1] | [7] | [8] | [2] | [3]

CNC(=O)NC(O)C(Cl)(Cl)Cl (configuration not stated)
inactive: [6] | [7] | [2] | [3] | [5]

C[C@H](CN1CCOCC1)C(C(=O)N1CCCC1)(c1ccccc1)c1ccccc1
inactive: [6] | [1] | [7] | [2] | [9] | [3] | [4]

CC#Cc1cc(C)nc(Nc2ccccc2)n1
inactive: [6] | [1] | [7] | [3] | [5]

ClC(Cl)(Cl)Cl
inactive: [6] | [1] | [8] | [2] | [9] | [3] | [4] | [5]

COc1ccc2c(C(=O)c3ccc(Cl)cc3)c(C)n(CC(=O)O)c2c1
inactive: [6] | [1] | [7] | [8] | [9] | [3]

CCN(CCO)CCn1c(Cc2ccccc2)nc2c1c(=O)n(C)c(=O)n2C
inactive: [1] | [8] | [9] | [3]

CC1NCCOC1c1ccccc1 (configuration not stated)
inactive: [6] | [1] | [7] | [2] | [3] | [4] | [5]
